Results filed as inconclusive are left out. A call without a number means that no potency is given here. Calls of active or inactive are those of the source. Calls come from the whole dose curve; as a rule, active = well fitted inhibition curve with a large enough effect; inconclusive = small, poorly fitted or top-dose-only effect; inactive = flat fitted curve, though single readings scatter.
System: UISO
Assay: qHTS assay to identify novel small-molecules to repurpose for Merkel cell carcinoma treatment (AID 1296009); note: nearly all actives have a fitted effect of over 60% in size
Settings: MCC and control cell lines, CellTiter-Glo viability, 72 h; series mostly up to 46 µM
Outline: (§1)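 qHTS format: cells treated with library compounds in DMSO across 8 (NPC) or 11 (MIPE) concentrations. Readout after 72 hr at 37 degree celsius was CellTiter-Glo luminescence.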
Potency is the fitted concentration of half-maximal effect.

| SMILES | Potency |
| --- | --- |
| CN1C(=O)C(Cc2c[nH]c3ccccc23)NC1=S (stereo not given) | inactive |
| Cc1ccc2c(c1)c1c(n2CCc2ccc(C)nc2)CCN(C)C1 | inactive |
| CN(C)CCN(Cc1ccc(Cl)cc1)c1ccccn1 | inactive |
| CC1=C[C@@H]2[C@@H]([C@@H](O)C[C@@]3(C)[C@H]2C[C@@H](C)[C@]3(O)C(=O)CO)[C@@]2(C)Cc3cnn(-c4ccccc4)c3C=C12 | inactive |
| Cc1cnc(Nc2cccc(CN3CCOCC3)c2)nc1Nc1cccc(S(=O)(=O)NC(C)(C)C)c1 | inactive |
| CC1=C(C(=O)Nc2cc3cn[nH]c3cc2F)C(c2ccc(C(F)(F)F)cc2)CC(=O)N1 (stereo not given) | inactive |
| CC(C)(C)c1nc(-c2cccc(NS(=O)(=O)c3c(F)cccc3F)c2F)c(-c2ccnc(N)n2)s1 | inactive |
| COc1nccc(-c2c(-c3ccc(F)cc3)ncn2C2CCC(O)CC2)n1 (stereo not given) | inactive |
| Nc1ccc(-c2ccc3ncc4ccc(=O)n(-c5cccc(C(F)(F)F)c5)c4c3c2)cn1 | 33.2 nM (active) |
| CC(C)(O)CC(=O)NCCn1ccc2ncnc(Nc3ccc(Oc4cccc(C(F)(F)F)c4)c(Cl)c3)c21 | inactive |
| CN1c2ccccc2C(=O)N2CCc3c([nH]c4ccccc34)C21 (stereo not given) | inactive |
| COc1ccc(-c2ccc3ncc4c(c3c2)n(-c2ccc(N3CCNCC3)c(C(F)(F)F)c2)c(=O)n4C)cn1 | 23.5 nM (active) |

System: WaGa
Assay: as above
Settings: MCC and control cell lines, CellTiter-Glo viability, 72 h; series mostly up to 46 µM
Outline: as §1

| SMILES | Potency |
| --- | --- |
| Nc1ncnc2c1c(-c1cccc(OCc3ccccc3)c1)cn2C1CC(CN2CCC2)C1 (stereo not given) | inactive |
| CC(C)C[C@@H](C(=O)N[C@H](C(=O)OC1CCCC1)c1ccccc1)[C@H](O)C(=O)NO | 7430 nM (active) |
| O=C1Nc2ccc(I)cc2C1=Cc1cc(Br)c(O)c(Br)c1 | inactive |
| C=CCc1cccc(C=NNC(=O)CN2CCN(Cc3ccccc3)CC2)c1O | 16600 nM (active) |
| CN1C(=O)C(Cc2c[nH]c3ccccc23)NC1=S (stereo not given) | inactive |
| Cc1ccc(C(=O)N(CCCN)[C@@H](c2oc3cc(Cl)ccc3c(=O)c2Cc2ccccc2)C(C)C)cc1 | inactive |
| Cc1cccc2c1CC[C@H](CN1CCC(c3c(Cl)cccc3Cl)CC1)C[C@@H]2O | inactive |
| COC1CCC(C(=O)c2ccc3nc4c(cc3c2)CCCO4)CC1 (stereo not given) | inactive |
| Cc1ccc2c(c1)c1c(n2CCc2ccc(C)nc2)CCN(C)C1 | inactive |
| Cc1c(C(=O)Nc2ccc(N3C[C@@H](C)O[C@@H](C)C3)nc2)cccc1-c1ccc(OC(F)(F)F)cc1 | inactive |
| O=C(O)c1ccc(O)c2ncc(N3CCOCC3)cc12 | 23500 nM (active) |
| CSc1cccc(Nc2ncc3cc(-c4c(Cl)cccc4Cl)c(=O)n(C)c3n2)c1 | inactive |
| CC(C)C[C@H](NC(=O)c1cc2ccccc2s1)C(=O)N1CCN(C(=O)[C@H](CO)NS(=O)(=O)c2ccc(Cl)cc2Cl)CC1 | inactive |
| CC1=C[C@@H]2[C@@H]([C@@H](O)C[C@@]3(C)[C@H]2C[C@@H](C)[C@]3(O)C(=O)CO)[C@@]2(C)Cc3cnn(-c4ccccc4)c3C=C12 | inactive |
| Cc1cnc(Nc2cccc(CN3CCOCC3)c2)nc1Nc1cccc(S(=O)(=O)NC(C)(C)C)c1 | inactive |
| O=C(O)Cc1cccc(OCCCN(Cc2cccc(C(F)(F)F)c2Cl)CC(c2ccccc2)c2ccccc2)c1 | inactive |
| CC(C)N(CCCNC(=O)Nc1ccc(C(C)(C)C)cc1)C[C@H]1O[C@@H](n2cc(Br)c3c(N)ncnc32)[C@H](O)[C@H]1O | inactive |

| SMILES | Potency |
| --- | --- |
| COc1ccc(-c2cc3nccn3c(Nc3ncccc3C(N)=O)n2)cc1OC | inactive |
| CN[C@@H]1CN(c2ccc3c(=O)c(C(=O)O)cn(-c4nccs4)c3n2)C[C@@H]1OC | 1150 nM (active) |
| CN(C)CC[C@H](CSc1ccccc1)Nc1ccc(S(=O)(=O)NC(=O)c2ccc(N3CCN(Cc4ccccc4-c4ccc(Cl)cc4)CC3)cc2)cc1[N+](=O)[O-] | 264 nM (active) |
| C[C@@H](O[C@H]1OCCN(Cc2n[nH]c(=O)[nH]2)[C@@H]1c1ccc(F)cc1)c1cc(C(F)(F)F)cc(C(F)(F)F)c1 | inactive |
| C#CCN(C)CC1=Cc2ccccc2Oc2ccccc21 | inactive |
| Cc1ccc(NC(=O)c2cccc(N(C)C)c2)cc1NC(=O)c1ccc(O)cc1 | 8330 nM (active) |
| CC(C)(C)c1nc(-c2cccc(NS(=O)(=O)c3c(F)cccc3F)c2F)c(-c2ccnc(N)n2)s1 | inactive |
| Nc1ccc(-c2ccc3ncc4ccc(=O)n(-c5cccc(C(F)(F)F)c5)c4c3c2)cn1 | 372 nM (active) |
| CC(C)(O)CC(=O)NCCn1ccc2ncnc(Nc3ccc(Oc4cccc(C(F)(F)F)c4)c(Cl)c3)c21 | inactive |
| Nc1ccn([C@@H]2O[C@H](CO)[C@@H](O)[C@H]2O)c(=O)n1 | 132 nM (active) |
| CCCCc1ccc(NS(=O)(=O)c2ccc(C)c(C(=O)N3CCN(c4cccc(C)c4C)CC3)c2)cc1 | inactive |
| O=S(=O)(NCCNCC=Cc1ccc(Br)cc1)c1cccc2cnccc12 | 14800 nM (active) |
| CNC(=O)c1cc(COc2nnc(Nc3ccc(Cl)cc3)c3ccoc23)ccn1 | inactive |
| O=c1[nH]c(=O)n([C@H]2C[C@@H](O)[C@@H](CO)O2)cc1I | inactive |
| CN1c2ccccc2C(=O)N2CCc3c([nH]c4ccccc34)C21 (stereo not given) | inactive |
| CNC(=O)[C@H](CC1=CN=C2C=CCC=C12)NC(=O)[C@@H](CC(=O)NO)CC(C)C | 296 nM (active) |

From PubChem BioAssay (NCATS)
